Shown are actives, neighbours in structure and some others; about 0.87% of the full set was active somewhere.
BLM inh: qHTS Assay for Inhibitors of Bloom's syndrome helicase (BLM); 0.2% of 350,000 active; AID 2528, 2010; recombinant BLM DNA unwinding, fluorescence dequenching; Potency, µM (top dose mostly 56.1 µM), hits mostly inhibitors; RecQ-like DNA helicase BLM (Homo sapiens), P54132; note: nearly all actives have a fitted effect of over 35% in size
APEX1 inh: qHTS Assay for Inhibitors of the Human Apurinic/apyrimidinic Endonuclease 1 (APE1); 0.35% of 350,000 active; AID 2517, 2012; DNA repair nuclease/redox regulator APEX1 (Homo sapiens), P27695; recombinant APE1, TAMRA/BHQ-2 abasic DNA cleavage fluorescence; Potency, µM (titrated, usually from 65.8 µM), most hits filed as inhibitors; note: nearly all actives have a fitted effect of over 55% in size
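Measures dequenching upon AP-site incision of a 5'-TAMRA/3'-BHQ-2 THF-containing duplex, 50 nM; human APE1 0.75 nM after 15 min room-temperature exposure to compound; kinetic three-point read at one-minute spacing.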
TDP1 block: qHTS Assay for Inhibitors of Tyrosyl-DNA Phosphodiesterase (TDP1); Tyrosyl-DNA phosphodiesterase 1 (Homo sapiens), Q9NUW8; recombinant TDP1, AlphaScreen DNA substrate cleavage; Potency, µM (series often up to 130 µM), most hits filed as inhibitors; 0.28% of 350,000 active; note: nearly all actives have a fitted effect of over 40% in size
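Tdp1 1 nM final; 15 min RT w/ cpd; substrate 15 nM, 5 min; beads 10 ug/ml, 10 min; AlphaScreen read. Neg ctrl: no enzyme.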
GCN5L2 inh-1: qHTS Assay for Inhibitors of GCN5L2. GCN5L2 HAT assay, ThioGlo1 CoA-SH fluorescence. AID 504327, 2011. Potency, µM (doses to about 58.9 µM), most hits filed as inhibitors. 0.21% of 390,000 active. Histone acetyltransferase KAT2A (Homo sapiens), Q92830
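Enzyme at 20nM final was mixed with library compounds for 15 min at room temperature. Peptide H3(1-25) at 75uM, acetyl-CoA at 70uM and ThioGlo1 at 50uM were then added. Plates were read immediately and after 20 min (Ex340nm/Em540nm).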
RECQ1 helicase: qHTS Assay for Inhibitors of RecQ-Like Dna Helicase 1 (RECQ1); AID 2549, 2010; ATP-dependent DNA helicase Q1 (Homo sapiens), P46063; Potency, µM (titrated, usually from 57.3 µM), usual class: inhibitors; 0.54% of 240,000 active; RECQ1 DNA unwinding, red fluorescence kinetic read; note: nearly all actives have a fitted effect of over 30% in size
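RECQ1T1 50 nM; forked duplex (20 bp + 30-nt ss tails) 200 nM, ATP 2 mM final; pH 8.0, 2 mM MgCl2, 2.5 ug/ml poly(dI-dC); 15 min compound preincubation; discontinuous kinetic read over 2 h at RT.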
GCN5L2 inh-2: qHTS Assay for Inhibitors of GCN5L2: Hit confirmation; shares compounds with GCN5L2 inh-1; Potency, µM, usual class: inhibitors; GCN5L2 HAT, ThioGlo1 CoA fluorescence, 20 min; 70% of 140 active; AID 588347, 2011
A number is an active result; [ ] = another dose, or the depositor's remark. Calls come from the whole dose curve; as a rule, active = well fitted curve in the direction sought with a large enough effect; inconclusive = small, poorly fitted or top-dose-only effect, or another doubt; inactive = no such curve, though single readings can be large; an effect the other way counts as inactive or inconclusive.

`ClC(Cl)(c1nnnn1-c1ccccc1)c1nnnn1-c1ccccc1` gave BLM inh inactive, APEX1 inh inactive, TDP1 block inactive, GCN5L2 inh-1 22µM, RECQ1 helicase inactive and GCN5L2 inh-2 8.1.
O=C1CCC(C(=O)Nc2cccc(S(=O)(=O)Nc3ccccc3F)c2)=NN1 was read as APEX1 inh inactive, TDP1 block inactive, GCN5L2 inh-1 inconclusive and GCN5L2 inh-2 11.
C=CCc1cccc2cc(C(=O)Nc3ccccc3C(=O)O)c(=O)oc12 was read as BLM inh inactive, APEX1 inh inactive, TDP1 block inactive, GCN5L2 inh-1 inconclusive, RECQ1 helicase inactive and GCN5L2 inh-2 inconclusive.
`N#Cc1c(-c2ccccc2)nc(SCc2cccc(Cl)c2)[nH]c1=O` gave BLM inh inactive, APEX1 inh inactive, GCN5L2 inh-1 inconclusive and GCN5L2 inh-2 18.
For N#Cc1ccc(S(=O)(=O)N2CCN(S(=O)(=O)c3ccc4c(c3)OCCO4)CC2)cc1 the results were TDP1 block inactive.
For Cc1cccc(-n2c(=O)c(C#N)cc3c(=O)n4ccccc4nc32)c1 the results were BLM inh inactive, APEX1 inh inactive, TDP1 block inactive, GCN5L2 inh-1 inactive and RECQ1 helicase inactive.
For Cc1cc2nc(-c3ccc[nH]c3=O)[nH]c2cc1C the results were BLM inh inactive, APEX1 inh inactive, GCN5L2 inh-1 28µM and GCN5L2 inh-2 36.
For Cc1cccc(C)c1-n1ncc(C(=O)NCCCN2CCC(C)CC2)c1C1CCN(C(=O)OC(C)(C)C)CC1 the results were BLM inh inactive, TDP1 block inactive and GCN5L2 inh-1 inactive.
For Cc1cc(C)n2nc(C(=O)Nc3c(C)nn(Cc4ccc(F)cc4)c3C)cc2n1 the results were BLM inh inactive, APEX1 inh inactive, TDP1 block inactive, GCN5L2 inh-1 inactive and RECQ1 helicase inactive.
`COCCn1c(C)cc(C(=O)COC(=O)c2cccc(O)c2)c1C` gave BLM inh inactive, APEX1 inh inactive, TDP1 block inactive, GCN5L2 inh-1 inactive and RECQ1 helicase inactive.
For NC(=O)C1CCN(c2nc(-c3ccc(Cl)cc3)cs2)CC1 the results were APEX1 inh inactive.
`O=S(=O)(c1ccc2c(c1)OCCO2)N1CCN(S(=O)(=O)c2cc(F)c(Br)cc2F)CC1` gave TDP1 block inactive.
`CCN(CC(=O)Nc1c(F)cccc1F)C(=O)/C=C/c1ccc2ccccc2n1` gave APEX1 inh 1.7µM, GCN5L2 inh-1 inconclusive and GCN5L2 inh-2 23.
Screening CN=c1nc(-c2ccccc2)n(-c2ccccc2)s1 returned APEX1 inh inactive, TDP1 block inactive, GCN5L2 inh-1 2.2µM, RECQ1 helicase inactive and GCN5L2 inh-2 2.6.
O=C(CSc1nnc(-c2ccccc2)c(-c2ccccc2)n1)NCc1ccco1 was read as BLM inh inactive, APEX1 inh inactive, TDP1 block inactive, GCN5L2 inh-1 inactive and RECQ1 helicase inactive.
CCCC(=O)Nc1ccc(-c2cn3cccnc3n2)cc1 was read as BLM inh inactive, APEX1 inh inactive, GCN5L2 inh-1 32µM and GCN5L2 inh-2 20.
Screening O=C(CN1C(=O)/C(=C2/SC(=S)N(CCS(=O)(=O)O)C2=O)c2ccccc21)Nc1cccc(C(F)(F)F)c1 returned APEX1 inh inconclusive, GCN5L2 inh-1 28µM and GCN5L2 inh-2 inconclusive.
For Cc1ccc(S(=O)(=O)N[C@H]2COC(=O)[C@H](C)COC(=O)[C@H](C)NC(=O)C/C=C\[C@H]2C)cc1 the results were BLM inh inactive[12.4 µM], APEX1 inh inconclusive, TDP1 block inactive[21 µM] and RECQ1 helicase inactive[11.5 µM].
For Nc1ccc2nn(-c3cccc4ccccc34)nc2c1 the results were BLM inh inactive, APEX1 inh inactive, TDP1 block inactive, GCN5L2 inh-1 inconclusive, RECQ1 helicase inactive and GCN5L2 inh-2 23.
O=C(CSc1nnc(NC2CCCCC2)s1)Nc1ccc2c(c1)C(=O)c1ccccc1C2=O was read as BLM inh inactive, APEX1 inh inconclusive, TDP1 block inactive, GCN5L2 inh-1 inactive and RECQ1 helicase inactive.
For C=CCn1c(SCC(=O)Nc2cc(Cl)ccc2C(=O)O)nc2sc(C)c(C)c2c1=O the results were APEX1 inh inactive, TDP1 block inactive, GCN5L2 inh-1 32µM and GCN5L2 inh-2 inconclusive.
For CC(NC(=O)c1sc2cc([N+](=O)[O-])ccc2c1Cl)C(C)(C)C (configuration not stated) the results were BLM inh inactive, APEX1 inh inactive, TDP1 block inactive, GCN5L2 inh-1 inconclusive, RECQ1 helicase inactive and GCN5L2 inh-2 3.6.
For COc1ccc(C2CC(c3ccccc3)Oc3c(C)ccc(C)c32)cc1 (configuration not stated) the results were BLM inh inactive, APEX1 inh inactive, TDP1 block inactive and RECQ1 helicase inactive.
`COc1ccc(-c2nn(-c3ccccc3)cc2/C=N/NC(=O)c2ccc(Br)o2)cc1` gave BLM inh inactive, APEX1 inh inactive, TDP1 block inactive, GCN5L2 inh-1 25µM, RECQ1 helicase inconclusive and GCN5L2 inh-2 9.1.
COc1ccc(CNCC(O)(c2ccc(F)cc2)c2ccc(F)cc2)cc1OC was read as BLM inh inactive, APEX1 inh inactive and GCN5L2 inh-1 inactive.
O=C(CN1C(=O)/C(=C2\SC(=S)N(CCS(=O)(=O)O)C2=O)c2ccccc21)Nc1cccc(Br)c1 was read as BLM inh inactive, APEX1 inh 6.7µM, GCN5L2 inh-1 20µM and GCN5L2 inh-2 11.
`Cc1ccc(S(=O)(=O)/N=C2/NC(=O)/C(=C\c3cc(Br)cc(Br)c3O)S2)cc1` gave BLM inh inconclusive, APEX1 inh inactive, TDP1 block inactive, GCN5L2 inh-1 16µM and GCN5L2 inh-2 11.
Cn1cccc1C(=O)NCc1ccccn1 was read as APEX1 inh inactive, TDP1 block inactive and GCN5L2 inh-1 inactive.
